This is part of a sample that, as a whole, favours compounds with a hit. Of some 83,000 tested, about 20% had one in any assay.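 Values shown are percent growth following 48 h exposure of cells in 96-well plates to a single concentration of compound; below 10 was considered active.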 Values without a mark were called inactive. The source made the active and inactive calls.
Tests used:
Test in all cases: NCI-60 one-dose screen, 48 h (100 = growth as untreated, 0 = no growth, -100 = all killed)
Conditions in all cases: 10 µM unless noted
T-47D breast = system: T-47D breast
BT-549 breast = system: BT-549 breast
MDA-MB-435 melanoma = system: MDA-MB-435 melanoma
SW-620 colon = system: SW-620 colon
MCF7 breast = system: MCF7 breast
HCT-116 colon = system: HCT-116 colon
HCC-2998 colon = system: HCC-2998 colon
KM12 colon = system: KM12 colon

| Structure (SMILES) | growth (T-47D breast) | growth (BT-549 breast) | growth (MDA-MB-435 melanoma) | growth (SW-620 colon) | growth (MCF7 breast) | growth (HCT-116 colon) | growth (HCC-2998 colon) | growth (KM12 colon) |
| --- | --- | --- | --- | --- | --- | --- | --- | --- |
| O=C(CNC(=O)c1cccc2ccccc12)Nc1ccccc1Oc1ccccc1 | 12.1% | -0.557% (active) | -5.12% (active) | 22.8% | 11.3% | -2.26% (active) | 21% | 9.93% (active) |
| O=c1[nH]c2ccccc2cc1-c1nnc(Cc2ccccc2)o1 | 42.2% | 48.9% | 52.9% | 45% | 20.5% | 7.52% (active) | 78.9% | 77.8% |
| Cc1ccc2c(c1)ncn2-c1ncnc2c1CC(C)c1ccccc1N2C (stereo not given) | 24.4% | -6.44% (active) | 11.8% | 22.9% | 12.9% | 10.1% | 26.8% | 10.5% |
| Cc1nc(Nc2cccnc2)sc1C(=O)/C=C/c1ccc(F)cc1 | 30.2% | 1.57% (active) | 2.86% (active) | 9.84% (active) | 14.2% | 3.7% (active) | 83.4% | 11.3% |
| CC1=C(C#N)C(C)(C)C(C#N)=C(C)N1 | 96.6% | 100% | 105% | 102% | 96.7% | 104% | 108% | 103% |
| O=C(O)c1ccc(-n2c(=O)c3ccccc3c3ccccc3c2=O)cc1 | 92.8% | 107% | 103% | 110% | 96.3% | 104% | 110% | 104% |
| C[N+](C)(C)c1ccc(CC2c3ccccc3-c3ccccc32)cc1 | 51.1% | 59.2% | 90.4% | 86.2% | 84.1% | 73.3% | 88.8% | 77% |
| COc1ccc(/C=C/c2nc(N3CCOCC3)c3cc(F)c(F)cc3n2)cc1OC | 6.31% (active) | 33.4% | 15.8% | 55.5% | 15.9% | 38.7% | 38.2% | 28.1% |
| CC/C=C\C[C@H](O)C/C=C1/C(=O)C(Cl)=C[C@@H]1C/C=C\CCCC(=O)O | 56.9% | 58.5% | 19.3% | 2.12% (active) | 26.3% | -88.6% (active) | 76.4% | 46.4% |
| COc1ccc2c(c1)C=CC(C#N)N2C(=O)c1ccccc1 (stereo not given) | 69.8% | 0.256% (active) | -52.4% (active) | 21.6% | 15% | 8.13% (active) | 18.6% | 13.4% |
| CCCCNC(=O)NS(=O)(=O)c1ccc(N2N=C(c3ccc(C)cc3C)CC2c2ccc(OC)cc2)cc1 (stereo not given) | 75% | 49.9% | 9.96% (active) | 75.9% | 48.7% | 51.6% | 58.6% | 48% |
| O=C(CN1CCOCC1)Nc1ccc(-c2nc3ccccc3s2)cc1 | 93.3% | 104% | 108% | 108% | 48.8% | 96.1% | 88% | 107% |
| O=S(=O)(c1ccccc1)n1ccc(-c2ccc3c(c2)CCO3)n1 | 68.8% | 96% | 104% | 93.6% | 83.2% | 89.1% | 90.8% | 91.9% |
| COc1ccc(C2SCC(=O)N2NC(=O)c2ccc(NC(=O)c3ccccn3)cc2)cc1OC (stereo not given) | 97.8% | 102% | 104% | 104% | 104% | 100% | 104% | 95.8% |
| COc1ccc([N+](=O)[O-])c(/C=C/C(=O)c2ccccn2)c1 | 91.8% | 94.2% | 94.5% | 16.9% | 67% | 1.9% (active) | 120% | 84.5% |
| COC(=O)CCCCN=Cc1c(O)c(O)c(C(C)C)c2cc(C)c(-c3c(C)cc4c(C(C)C)c(O)c(O)c(C=NCCCCC(=O)OC)c4c3O)c(O)c12 | 24.9% | 28.2% | 25.7% | 17% | 9.71% (active) | 14.9% | 29.7% | 16.1% |
| O=C1Nc2cc(Cl)ccc2/C1=C/c1ccc(N2CCOCC2)s1 | 84% | 109% | 102% | 102% | 86.7% | 96.6% | 114% | 105% |
| CCC1CCc2nc3sc(C(=O)Nc4ccccc4F)c(N)c3cc2C1 (stereo not given) | 87.4% | 76% | -15.5% (active) | 36.4% | 18.9% | 63.8% | 91.6% | 35.3% |
| O=C(Nc1ccc(F)cc1)c1cc([N+](=O)[O-])ccc1O | 56% | 81.5% | 72.2% | 76.5% | 61.5% | 66.8% | 63.9% | 51.6% |
| COc1ccc(/C=C/C(=O)/C=C/c2cc3ccc(Cl)cc3[nH]c2=O)cc1 | 67.3% | 75.6% | 81.5% | 66.1% | 25.2% | -50.8% (active) | 93.1% | 72.5% |
| COc1cccc(/C=C2\SC(N3CCN(c4ccccn4)CC3)=NC2=O)c1 | 95% | 112% | 108% | 97.9% | 94.8% | 103% | 99.4% | 97.4% |
| Cc1cc2c(C(C)C)c(O)c(O)c(C=NCCCCCCC(=O)O)c2c(O)c1-c1c(C)cc2c(C(C)C)c(O)c(O)c(C=NCCCCCCC(=O)O)c2c1O | 26.9% | 37.8% | 27.2% | 27.2% | 11.7% | 17.6% | 33.5% | 15.7% |
| COC(=O)CC/C(C)=N\Nc1ccc([N+](=O)[O-])cc1 | 42% | 89.1% | 31.7% | 54.4% | 77.1% | 54.1% | 66.1% | 24.3% |
| CCCCCCCCCCCCCCCCC(Br)C(=O)O (stereo not given) | 86.7% | 122% | 98.4% | 116% | 92.9% | 105% | 102% | 111% |
| COc1ccc(/C=C/C(=O)c2ccc(B(O)O)cc2)cc1O | 79.2% | 64.8% | 3.03% (active) | 28.5% | 20.2% | 1.46% (active) | 49.8% | 9.39% (active) |
